Compound activity (PubChem BioAssay)
Not all results are given here.
Vaccinia stage – blocks a specific stage of Vaccinia orthopoxvirus infection, primary screen, cell-based, single point; activity change (mCherry), % (test concentration not listed); Vaccinia-infected cells, mCherry/Venus stage reporter fluorescence; active compounds read low; actives 0.01% (n = 89,000); in the data active = activity change below about -37%, passing the limit was not always enough; tested in A549 cells
An asterisk follows results filed as active.

Screening C[C@@H](NC(=O)C[C@@H]1C[C@H]2c3cc(NC(=O)c4cccnc4)ccc3O[C@H]2[C@@H](CO)O1)c1ccccc1 returned Vaccinia stage 1.
CN(C)C(=O)c1ccc(-c2ccc3c(c2)[C@H]2[C@H](CCN2C(=O)c2ccccc2)[C@H](CO)N3)cc1 was read as Vaccinia stage -9.
C[C@@H]1CCCCO[C@H](CN(C)S(=O)(=O)c2ccc(F)cc2)[C@@H](C)CN([C@@H](C)CO)C(=O)c2cc(NC(=O)Nc3ccc(C(F)(F)F)cc3)ccc2O1 was read as Vaccinia stage 20.
CO[C@@H]1CN(C)C(=O)c2ccc(NC(=O)c3ccc(F)cc3)cc2OC[C@H](C)N(C(=O)c2ccc(F)cc2)C[C@H]1C was read as Vaccinia stage -3.
Screening CN(C)C(=O)c1ccc(-c2ccc3c(c2)[C@H]2[C@H](CCN2Cc2ccc4c(c2)OCO4)[C@H](CO)N3)cc1 returned Vaccinia stage -27.
CN(C)C(=O)c1ccc(-c2cccc(-c3nc(C(=O)NCc4ccccc4)cc4c3[C@@H](CCO)N([S@](=O)C(C)(C)C)C4)c2)cc1 was read as Vaccinia stage -15.
O=C(C[C@@H]1CC[C@@H](NS(=O)(=O)c2ccc(F)cc2)[C@@H](CO)O1)N1CCC(Cc2ccccc2)CC1 was read as Vaccinia stage -16.
Screening COc1cccc(-c2ccc3c(c2)O[C@H](CN(C)C)[C@H](C)CN([C@H](C)CO)S3(=O)=O)c1 returned Vaccinia stage -9.
For C[C@@H]1CN([C@H](C)CO)S(=O)(=O)c2ccc(-c3cccnc3)cc2O[C@H]1CN(C)C(=O)C1CCC1 the results were Vaccinia stage 15.
COc1ccc(C(=O)Nc2ccc3c(c2)C(=O)N(C)C[C@H](OC)[C@H](C)CN[C@@H](C)CO3)cc1 was read as Vaccinia stage -1.
Screening COCC(=O)N1C[C@@H](C)[C@@H](OC)CN(C)C(=O)c2cc(NS(C)(=O)=O)ccc2OC[C@H]1C returned Vaccinia stage -9.
Screening Cc1ccc(S(=O)(=O)Nc2ccc3c(c2)C(=O)N([C@@H](C)CO)C[C@@H](C)[C@H](CN(C)C(=O)Nc2c(C)noc2C)O3)cc1 returned Vaccinia stage 5.
O=C(N[C@H]1CC[C@@H](CCn2cc(Cc3ccccc3)nn2)O[C@@H]1CO)c1cnccn1 was read as Vaccinia stage 3.
`COc1ccc(NC(=O)Nc2ccc3c(c2)C(=O)N([C@H](C)CO)C[C@@H](C)[C@@H](CN(C)C(=O)Nc2ccc(F)cc2)O3)cc1` gave Vaccinia stage 2.
Screening COc1cccc(-c2ccc3c(c2)[C@H]2[C@H](CCN2S(=O)(=O)c2ccccc2OC)[C@@H](CO)N3)c1 returned Vaccinia stage -2.
`C[C@@H]1CN([C@@H](C)CO)C(=O)c2cc(NS(=O)(=O)c3ccc(Cl)cc3)ccc2O[C@H]1CN(C)CC1CC1` gave Vaccinia stage 17.
For O=C(NCC[C@@H]1CC[C@H](NS(=O)(=O)c2ccc(F)cc2)[C@@H](CO)O1)c1ccccc1F the results were Vaccinia stage -3.
`C[C@@H]1CN([C@@H](C)CO)S(=O)(=O)c2ccc(C#Cc3ccncc3)cc2O[C@H]1CN(C)S(=O)(=O)c1ccc(F)cc1` gave Vaccinia stage -29.
Screening C/C=C/c1ccc([C@@H]2[C@@H](CO)N(C(C)=O)[C@H]2CNC(=O)CC2CC2)cc1 returned Vaccinia stage 0.
Screening COc1ccccc1CNC(=O)C[C@@H]1CC[C@@H]2[C@H](COC[C@@H](O)CN2Cc2ccccc2)O1 returned Vaccinia stage 6.
For C[C@@H]1CN([C@H](C)CO)C(=O)c2cc(Br)cnc2O[C@@H]1CN(C)CC1CCCC1 the results were Vaccinia stage 14.
`COC(=O)C[C@@H]1CC[C@H]2[C@H](COc3ccc(NC(=O)Nc4ccccc4C)cc3C(=O)N2C)O1` gave Vaccinia stage 2.
CN1C(=O)c2cc(NC(=O)c3ccc(Cl)cc3)ccc2OC[C@H]2O[C@@H](CC(=O)O)CC[C@@H]21 was read as Vaccinia stage 7.
For CCC(=O)Nc1ccc2c(c1)OC[C@@H](C)N(C(=O)Cc1cccnc1)C[C@H](C)[C@H](OC)CN(C)C2=O the results were Vaccinia stage 11.
C[C@@H]1CN([C@@H](C)CO)C(=O)c2cc(NS(=O)(=O)c3ccc(F)cc3)ccc2O[C@H]1CN(C)C(=O)Nc1ccc(F)cc1 was read as Vaccinia stage 18.
CC(C)(C)OC(=O)COc1cccc(C(=O)CCN2CCOCC2)c1 was read as Vaccinia stage 8.
C[C@H](CO)N1C[C@H](C)[C@@H](CN(C)C(=O)C2CCC2)Oc2ncc(C#CC3CCCC3)cc2C1=O was read as Vaccinia stage -2.
COc1ccccc1-c1ccc2n(c1=O)C[C@@H]1[C@@H](CO)[C@H](C(=O)NCC3CC3)N(S(C)(=O)=O)[C@H]21 was read as Vaccinia stage -1.
`CCCN(C)C[C@H]1OCCCC[C@@H](C)Oc2ccc(NC(=O)Nc3ccccc3)cc2C(=O)N([C@H](C)CO)C[C@@H]1C` gave Vaccinia stage -7.
For CN(C)C(=O)c1ccc(-c2cccc(-c3nc(C(=O)NC4CCCC4)cc4c3[C@@H](CCO)N([S@](=O)C(C)(C)C)C4)c2)cc1 the results were Vaccinia stage -17.
Screening COc1ccc(S(=O)(=O)Nc2ccc3c(c2)C(=O)N([C@@H](C)CO)C[C@@H](C)[C@H](CN(C)S(=O)(=O)c2cccs2)OCCCC[C@H](C)O3)cc1 returned Vaccinia stage -25.
CCNC(=O)C[C@@H]1CC[C@H]2[C@@H](COC[C@H](O)CN2Cc2ccccc2F)O1 was read as Vaccinia stage 12.
`COc1ccc2c3c(n(C)c2c1)[C@@H](CO)N(C(=O)CC1CC1)CC31CCN(C(=O)C2CCCC2)CC1` gave Vaccinia stage 2.
